Experimental findings from PubChem BioAssay are described below.

Molecules are shown by their SMILES. Activity calls are given as the source filed them.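 How the source made its calls: active means viability loss from added drug above about 55%, and viability with drug at most 40%, in both replicates (limit read from the data, passing the limit was not always enough); inconclusive means both conditions met in only one replicate; inactive means neither replicate meets both conditions.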

The experiment in a line: reversal of MRP1-mediated doxorubicin resistance, pilot screen, H69AR cells, doxorubicin co-treatment (AID 601). To be noted: H69AR cells + 2 uM doxorubicin, CellTiter-Glo, 72 h; at 10 µM; active compounds read high. (In general: ATP-based viability assays read luminescence as a measure of living cells.)
Take `CCOC(=O)C(NC(C)=O)(NS(=O)(=O)c1ccccc1)C(F)(F)F` (stereo unspecified): the differential viability (reversal) was 5.89% (inactive).

For the molecule `N#Cc1c(/N=C/c2ccco2)sc2c1CCC2`, the differential viability (reversal) is -1.43% (inactive).

On to `c1ccc(-c2noc(C34CC5CC(CC(C5)C3)C4)n2)nc1`, for which the differential viability (reversal) is 17.3% (inactive).

Take `COc1cc(S(=O)(=O)N2CCOCC2)ccc1NC(=O)COC(=O)C12CC3CC(CC(C3)C1)C2`: the differential viability (reversal) was -11.2% (inactive).

`Cc1cc(C)n(-c2nc3c(c(=O)n(Cc4ccc(Cl)c(Cl)c4)c(=O)n3C)n2C)n1`: the differential viability (reversal) was 5.92% (inactive).

Regarding `O=C(CCN1C(=O)COc2ccccc21)NCCCN1CCN(c2ccccc2F)CC1`, the differential viability (reversal) is 5.56% (inactive).

With `CC(=O)c1cc(F)c(N2CCN(C(=O)Cc3ccccc3)CC2)cc1C`, the differential viability (reversal) is -7.49% (inactive).

Turning to `COc1ccc(-n2nnnc2-c2cccc(OC)c2)cc1`, the differential viability (reversal) is -26.5% (inactive).

With `COc1ccc(OC)c(Nc2cc(-c3ccccc3)nc(N)n2)c1`, the differential viability (reversal) is -36.4% (inactive).

For the molecule `Cc1ccc(-c2csc3ncn(-n4c(C)ccc4C)c(=O)c23)o1`, the differential viability (reversal) was 10.3% (inactive).

With `O=C(CN1C(=O)CCSc2ccccc21)Nc1ccccc1`, the differential viability (reversal) is 15.9% (inactive).

Take `CC(=O)Nc1ccc(S(=O)(=O)Nc2nc3ccccc3nc2N2CCCC2)cc1`: the differential viability (reversal) is -8.08% (inactive).

With `CC(=O)c1cnc2cc(-c3ccccc3)nn2c1C`, the differential viability (reversal) is 19.5% (inactive).

On to `Nc1cc(C(=O)O)ccc1Nc1ccc(F)c(F)c1`, for which the differential viability (reversal) is 10.3% (inactive).

Consider `O=C(NCc1cccnc1)c1cn(CCc2ccccc2)nn1`, for which the differential viability (reversal) was 20.4% (inactive).

On to `COc1ccc(-n2c(SCc3ccc(C#N)cc3)nnc2-c2ccccn2)cc1`, for which the differential viability (reversal) is 11.2% (inactive).
